PubChem BioAssay AID1508622 (National Center for Advancing Translational Sciences (NCATS), 2021)
The source made the active and inactive calls. A call without a number means that no potency is given here. Calls come from the whole dose curve; as a rule, active = well fitted activation curve with a large enough effect; inconclusive = small, poorly fitted or top-dose-only effect; inactive = no such curve, though single readings can be large or run the other way.
Potency is the fitted concentration of half-maximal effect.

Test: Confirmatory qHTS for Identification of Small Molecule Activators of Huntingtin-Antisense Promoter Activity
Details: HEK293 HTT-AS promoter firefly luciferase reporter, 24 h; series mostly up to 57.5 µM
Description: Assay Provider: Russell L. Margolis M.D.
Department Neurology, Johns Hopkins University School of Medicine, Baltimore, MD
Huntington's Disease (HD) is a neurodegenerative disorder caused by a CAG repeat expansion in exon 1 of huntingtin (HTT). While there are currently no disease-modifying treatments for HD, recent efforts have focused on development of nucleotide-based therapeutics to lower HTT expression. As an alternative to siRNA or oligonucleotide methods, we hypothesized that suppression of HTT expression might be accomplished by small molecules that either (1) directly decrease HTT expression by suppressing HTT promoter activity or (2) indirectly decrease HTT expression by increasing the promoter activity of HTT-AS, the gene antisense to HTT that appears to inhibit expression of HTT.
We developed and employed a high throughput screen for modifiers of HTT and HTT-AS promoter activity using luminescent reporter HEK293 cells; of the 52,041 compounds tested, we identified 898 replicable hits. We used a rigorous stepwise approach to assess compound toxicity and the capacity of the compounds to specifically lower huntingtin protein in 5 different cell lines, including HEK293 cells, HD lymphoblastoid cells, mouse primary neurons, HD iPSCs differentiated into cortical-like neurons, and HD hESCs. We found no compounds which were able to lower huntingtin without lowering cell viability in all assays, though the potential efficacy of a few compounds at non-toxic doses could not be excluded.
SEQUENCE No. (1, 2, 3, etc.); […] (e.g., Cells, Incubation, Reagent, etc.); VALUE and DESCRIPTION.
1; Reagent; 4 uL; 2,500 Hek293 luciferase reporter cells per wells
3; Compound; 23 nL; Control inhibitor / compound library
5; Reagent; 2.5 uL; Firefly Luc reagent; Dual-Glo Luciferase Reporter Assay System (Promega)
6; Time; 10 min; room temperature incubation
7; Detection; Luminescence; FLuc
NOTES (numbers refer to sequence above)
1; High-throughput screening, measuring luminescence from a Hek293 luciferase reporter, was performed in 1,536 well white-walled tissue-culture treated plates. 2,500 cells were plated in 4 uL of Opti-MEM per well using a Multidrop Combi Reagent Dispenser (ThermoFisher).
2; Assay plates were cultured for 24 hours.
3; Control inhibitor (PTC124; final concentration of 50 uM) and compound library (at final concentrations of 460 nM - 57.5 uM) were added to the assay plate using the Kalypsis Pintool Robotic System equipped with 1536 pinheads.
4; Cells were then incubated for 24 hours at 37C prior to luminescence measurements.
5; In all cases, luminescence was measured using the Dual-Glo Luciferase Reporter Assay System (Promega) following the manufacturer's instructions.
6; Room temperature incubation.
7; Luminescence signal was obtained using the PerkinElmer ViewLux plate reader. Results were normalized to vehicle control (0% activity) and zero RLU (-100% activity).
In the case of `CCc1ccc(C2CC(=O)Nc3c2c(C)nn3-c2nc(C)cc(C)n2)cc1` (stereo not given), the Potency is reported as “inactive”. With `Cc1ccccc1CNC(=O)c1ccc(-c2nc(CS(=O)(=O)c3ccccc3)c(C)o2)cc1` the Potency was “inactive”. With `CCOc1ccc(NC(=O)c2ccc(F)c(S(=O)(=O)N(CC)Cc3ccccc3)c2)cc1` the Potency was “inactive”. With `CCOCc1cc(CN2CCN(c3ccccc3OC)CC2)c(O)c2ncccc12` the Potency was “inactive”. In the case of `COc1ccc(C)cc1NC(=O)Cn1c(=O)cc(C)c2c(C)nn(C)c21`, the Potency is reported as “inactive”. For `CCS(=O)(=O)c1ccc(C(=O)N2CCN(c3nc4c(OC)ccc(C)c4s3)CC2)cc1`, the Potency was “inactive”. For `CC(C)C1C(=O)Nc2ccc(S(=O)(=O)NCc3ccc(Cl)cc3)cc21` (stereo not given), the Potency was “inactive”. With `CCc1nnc(NC(=O)c2nc(S(=O)(=O)Cc3cccc(C)c3)ncc2Cl)s1` the Potency was “inactive”. For `Cc1cc(NC(=O)NCc2ccc3c(c2)CCN3C(=O)c2ccccc2)ccc1Br`, the Potency was “inactive”. For `CCN(c1ccccc1)S(=O)(=O)c1c(-c2ccc(C)cc2)csc1C(=O)OC`, the Potency was “inactive”. In the case of `CC1=C(C(=O)OC2CCCC2)C(c2ccccc2Cl)CC(=O)N1` (stereo not given), the Potency is reported as “inactive”. In the case of `Cc1cc(N2CCCCC2)nc2ccc(NC(=O)/C=C/c3ccc(OC(C)C)cc3)cc12`, the Potency is reported as “inactive”. For `CC(C)OCc1cc(CN2CCN(c3ccccc3)CC2)c(O)c2ncccc12`, the Potency was “inactive”. For `COc1ccccc1NC(=O)c1ccc(-c2nc(COc3ccc(C)cc3)c(C)o2)cc1`, the Potency was “inactive”. For `CC[C@@H]1C(=O)N(C)c2cnc(Nc3ccc(C(=O)NC4CCC(N5CCN(CC6CC6)CC5)CC4)cc3OC)nc2N1C(C)C` (stereo not given in full), the Potency was “inactive”. In the case of `CCN(C(=O)C1CCC(CNS(=O)(=O)c2cccc3nsnc23)CC1)c1ccccc1` (stereo not given), the Potency is reported as “inactive”. With `CCOc1ccccc1CNC(=O)c1cc2c(=O)n(Cc3ccccc3)ccc2nc1C` the Potency was “inactive”. For `CN(C)S(=O)(=O)c1ccc(C(=O)NCCSc2c(-c3ccc(Cl)cc3)[nH]c3ccccc23)cc1`, the Potency was “inactive”. With `CCc1ccc(CNC(=O)c2sc3ncccc3c2-n2c(C)ccc2C)cc1` the Potency was “inactive”. For `CSc1ccc(CCNC(=O)c2ccc(CS(=O)(=O)c3ccc(Br)cc3)o2)cc1`, the Potency was “inactive”. In the case of `COc1ccc(C(=O)Nc2ccc(S(=O)(=O)N(Cc3ccccc3)c3ccccc3)cc2)cc1`, the Potency is reported as “inactive”. In the case of `Cc1cccc(NC(=O)Cn2c(=O)oc3cc(S(=O)(=O)N4CCCCCC4)ccc32)c1`, the Potency is reported as “inactive”. For `CCOc1cc(CNC(=O)c2sc3ncnc(N(C)C4CCCCC4)c3c2C)ccc1OC`, the Potency was “inactive”. For `O=C(CN(c1cccc(C(F)(F)F)c1)S(=O)(=O)c1ccccc1)Nc1cccc(Cl)c1`, the Potency was “inactive”. For `COc1ccc(OC)c(CCNC(=O)C(C)n2nc(C)c3c(C)n(-c4ccc(C)cc4)nc3c2=O)c1` (stereo not given), the Potency was “inactive”. In the case of `COc1ccccc1CNS(=O)(=O)c1ccc2c(c1)CC(C)N2C(=O)C1CCC1` (stereo not given), the Potency is reported as “inactive”. With `Cc1c(C(=O)Nc2ccc(F)cc2)oc2ccc(S(=O)(=O)N3CCCCCC3)cc12` the Potency was “inactive”. With `O=C(Cn1cc(S(=O)(=O)Cc2ccccc2F)c2ccccc21)Nc1ccc(F)c(Cl)c1` the Potency was “inactive”. For `Cc1ccc(S(=O)(=O)NCCc2csc(-c3cccc(F)c3)n2)cc1`, the Potency was “inactive”. With `O=C(c1cccs1)N(Cc1cccnc1)c1nc2ccc(F)cc2s1` the Potency was “inactive”. For `CCOc1ccc(S(=O)(=O)N(C(=O)c2ccncc2)c2ccc3oc(C)c(C(=O)OC)c3c2)cc1`, the Potency was “inactive”. With `Cc1oc(-c2ccc(C(=O)NCc3ccccc3F)cc2)nc1COc1ccccc1` the Potency was “inactive”. With `Cc1ccc(C(=O)Nc2nnc(SCc3cc(=O)c4c(C)ccc(C)c4[nH]3)s2)cc1` the Potency was “inactive”. For `Cn1c(CN2CCCCC2)nc2cc(NC(=O)c3ccc(Cl)cc3)ccc21`, the Potency was “inactive”. With `Cc1oc(-c2ccc(C(=O)NCCCOC(C)C)cc2)nc1CS(=O)(=O)c1ccccc1` the Potency was “inactive”. For `COc1ccc(C(=O)Nc2ccc(-c3cc4ccccc4oc3=O)c(C)c2)cc1Br`, the Potency was “inactive”. For `CSc1ccc(/C=C/c2nc3ccccc3n2S(=O)(=O)c2ccc(F)c(C)c2)cc1`, the Potency was 135 nM (active). In the case of `N#CC[C@H](C1CCCC1)n1cc(-c2ncnc3[nH]ccc23)cn1`, the Potency is reported as “inactive”. In the case of `CCN(CC)S(=O)(=O)c1ccc(NC(=O)CCc2c(C)nc3cc(-c4ccc(Cl)cc4)nn3c2C)cc1`, the Potency is reported as “inactive”. With `COc1cc(CCC(=O)NCc2ccc3c(c2)CCN3C(=O)c2ccccc2)cc(OC)c1OC` the Potency was “inactive”.
